The results in this text go back to PubChem BioAssay (EPA / NIEHS).

Molecules are shown by their SMILES. Results filed as inconclusive are left out. Activity calls are given as the source filed them. Rule for the calls: active = hit-call score of the fitted dose curve at least 0.9, where 1 is the maximum; inconclusive = response in the unintended direction; inactive = score below 0.9.

Read-out in this assay: HMG-CoA synthase (HMGCS2), HMGCS2 (gene 3158)
Briefly: CLD_HMGCS2_24hr: CellzDirect (CLD) Gene Expression Assay for HMG-CoA synthase (HMGCS2) at 24 hours (AID 2283691). The method, then: CLD_24hr is a cell-based, multiplexed-readout assay that uses hepatocyte, a human liver primary cell, with measurements taken at 24 hours after chemical dosing in a 96-well plate.CLD_HMGCS2_24hr is one of 16 assay component(s) measured or calculated from the CLD_24hr assay. It is designed to make measurements of mRNA induction, a form of inducible reporter, as detected with chemiluminescence signals by Quantitative Nuclease Protection Assay (qNPA) technology.Data from the assay component CLD_HMGCS2_24hr was analyzed at the endpoint, CLD_HMGCS2_24hr, in the positive analysis fitting direction relative to DMSO as the negative control and baseline of activity. Using a type of inducible reporter, gain-of-signal activity can be used to understand changes in the reporter gene as they relate to the gene HMGCS2. Furthermore, this assay endpoint can be referred to as a primary readout. To generalize the intended target to other relatable targets, this assay endpoint is annotated to the lyase intended target family, where subfamily is HMG-CoA synthase.
Human hepatocyte cultures were treated daily for two consecutive days with fresh dosing solutions containing appropriate concentrations of the 320 ToxCast chemicals (chemical identities were blinded to CellzDirect and other ToxCast collaborators), vehicle control (0.2% DMSO), and positive control inducers as summarized in Table 1. Due to the large number of treatment groups and chemicals examined, the ToxCast chemicals were divided into two groups (spanning two independent cultures of hepatocytes from separate donor preparations (Hu778: ToxCast plates 1 and 2; Hu776: ToxCast plates 3 and 4). Each preparation of human hepatocyte cultures was treated with respective vehicle control, medium only control, set of six positive controls/reference chemicals for the five hepatic receptor pathways, and a subset of eight of the ToxCast chemicals (indoxacarb, pyrithiobac-sodium, norflurazon, cyhalofop-butyl, methomyl, thiram, acetochlor, and propiconazole). These replicate data, coupled with internal replicates designed within the blinded ToxCast chemical library, provided additional data to evaluate interindividual differences between hepatocyte preparations and their potential impact on chemical profiles.Cell morphology and integrity were evaluated using phase-contrast microscopy as an indicator of hepatocyte cell health (Tyson & Green, 1987). Cultures for each treatment group (i.e., media, vehicle [0.2% DMSO], positive control inducers [multiple concentrations], and the ToxCast chemicals [multiple concentrations]) were observed and cell morphology was assessed relative to vehicle control cultures at each harvest time point (0, 6, 24, or 48 h). […] Images were evaluated at the conclusion of the study to assess changes in cell integrity and account for the effects of chemical exposure on uncharacteristic changes in concentration-dependent gene expression profiles. The results from these determinations of apparent cytotoxicity were annotated (yes/no) alongside the corresponding qNPA data for reference.At the conclusion of each treatment period, hepatocyte cultures (96-well) were washed with 1 volume of HBSS, lysed by addition of 25 ul ArrayPlate lysis buffer (HTG, Tucson, AZ), and 70 ul/well of Denaturation Oil, denatured by incubation at 95C for 10 min, and frozen at approximately -70C until analysis by nuclease protection assay (qNPA) (Roberts et al., 2007). For qNPA analysis, cell lysates were thawed at 50C for approximately 30 min, qNPA probes were added, and samples were incubated at 95C for 10 min to begin the detection process by denaturing the target RNA, dissociating the duplexes and secondary structure hybridization. At the conclusion of the hybridization period, S1 nuclease reagent was added to each sample to digest all nonprotected nucleotides at 50C for 60-90 min. […]
Consider `c1ccc(Nc2ccccc2)cc1`, for which the result was inactive. Still for that read-out and setting: the entry for `CCCCC(CC)COC(=O)c1ccccc1C(=O)O` (centres undefined) is “inactive”; for `CCOC(=O)C(C)Oc1ccc(Oc2cnc3cc(Cl)ccc3n2)cc1` (centres undefined) it is “inactive”; for `CCCOC(=O)NCCCN(C)C` it is “inactive”. Turning to `CCOC(=O)COc1cc(-n2ncc(C(F)(F)F)c(C)c2=O)c(F)cc1Cl`, the outcome was inactive. Turning to `O=C(O)C1(C(=O)Nc2ccc(Cl)cc2Cl)CC1`, the AC50 was 34.9 µM (active). As for `CCC(C)OC(=O)N1CCCCC1CCO` (centres undefined), the compound was classed as inactive. Same read-out and setting: the entry for `COC(=O)c1ccccc1C(=O)O` is “inactive”. Consider `CCOC(=O)C(C)Oc1ccc(Oc2nc3ccc(Cl)cc3o2)cc1` (centres undefined), for which the compound was called inactive. Regarding `CSC(=O)c1cccc2nnsc12`, the AC50 is 7.33 µM (active). Take `COC(=O)c1ccccc1S(=O)(=O)NC(=O)Nc1nc(OC(F)F)cc(OC(F)F)n1`: the result was inactive. In the case of `C#CCOC(=O)[C@@H](C)Oc1ccc(Oc2ncc(Cl)cc2F)cc1`, the result was inactive. Same read-out and setting: the entry for `N#CSCSc1nc2ccccc2s1` is “inactive”; for `COC(=O)c1ccc(CNS(C)(=O)=O)cc1S(=O)(=O)NC(=O)Nc1nc(OC)cc(OC)n1` it is “inactive”. Still for that read-out and setting: the same measure for `CCCCOC(=O)[C@@H](C)Oc1ccc(Oc2ccc(C(F)(F)F)cn2)cc1`: “inactive”; for `COc1c(Cl)ccc(Cl)c1C(=O)O`: “inactive”. On the same count and under the same terms, the same measure for `Oc1ccc(C(c2ccc(O)cc2)C(Cl)(Cl)Cl)cc1`: “inactive”.

Take `CCCOC(=O)c1ccc(C(=O)OCCC)nc1`: the compound was classed as inactive.

Consider `CC(C)(c1ccc(O)cc1)c1ccc(O)cc1`, for which the call was inactive. As for `CCCCOC(=O)C(C)Oc1ccc(Oc2ccc(C(F)(F)F)cn2)cc1` (centres undefined), the compound was called inactive. On the same count and under the same terms, the entry for `OB(O)O` is “inactive”; for `CCSC(=O)N(CC(C)C)CC(C)C` it is “inactive”; for `CCOC(=O)NCCOc1ccc(Oc2ccccc2)cc1` it is “inactive”.

As to `COC(=O)c1c(Cl)nn(C)c1S(=O)(=O)NC(=O)Nc1nc(OC)cc(OC)n1`, the result was inactive.

Usually AC50 stands for the concentration at which the activity in the assay is half-maximal.
